From PubChem BioAssay
TIM10 inh: growth inhibitors of TIM10 yeast strain. S. cerevisiae TIM10 strain growth, BacTiter-Glo luminescence, 24 h. inhibition, % at 10 µM. 1.4% of 330,000 active. AID 463195;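 active means inhibition of 40% or more at the single tested concentration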;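 further: wild-type TIM10 isogenic control strain grown at permissive 25 °C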
tim10-1 inh: tim10-1 yeast growth inhibition; S. cerevisiae tim10-1 ts strain growth, BacTiter-Glo, 24 h; inhibition, % at 20 µM; 2.2% of 330,000 active; AID 463190;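 active means inhibition of at least 40%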;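 further: mutant grown at 25 °C; 0% = DMSO wells with yeast and 100% = wells holding no yeast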
tim23-1 inh: tim23-1 yeast growth inhibition; 1.3% of 330,000 active; S. cerevisiae tim23-1 growth, BacTiter-Glo luminescence, 24 h; AID 463212; inhibition, % at 20 µM;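 active means growth inhibition of the mutant yeast at or above 50%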;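 further: temperature-sensitive mutant grown at 25 °C; plate controls were DMSO-treated mutant yeast for no effect and medium wells lacking yeast for full effect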
Beta2AR agonist: activates human beta-2 adrenergic receptor causing internalization | P07550 | Am2.2-beta2AR cells, FAP receptor internalization, flow cytometry | response, % (concentration not given with the values) | 0.43% of 340,000 active | AID 504454;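 active means response above a set limit, near 3 SD of response in nonfluorescent compounds, cut at about 42% in these data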
Target sequence (P07550 whole entry, looked up): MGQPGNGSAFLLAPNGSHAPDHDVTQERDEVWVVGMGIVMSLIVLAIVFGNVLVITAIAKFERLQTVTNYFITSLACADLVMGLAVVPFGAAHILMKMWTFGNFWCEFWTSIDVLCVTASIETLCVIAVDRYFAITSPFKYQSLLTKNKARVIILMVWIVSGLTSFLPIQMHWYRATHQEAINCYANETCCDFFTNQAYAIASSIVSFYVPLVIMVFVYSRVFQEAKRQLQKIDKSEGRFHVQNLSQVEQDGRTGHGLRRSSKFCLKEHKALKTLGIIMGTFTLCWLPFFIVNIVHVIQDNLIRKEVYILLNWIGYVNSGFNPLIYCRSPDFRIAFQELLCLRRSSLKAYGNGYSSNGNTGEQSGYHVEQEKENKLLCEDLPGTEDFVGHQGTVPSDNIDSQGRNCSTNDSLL
PfHsp90 set2: inhibits growth of yeast expressing Plasmodium falciparum Hsp90; AID 504621; 0.32% of 310,000 active; inhibition, % at 9.4 µM; S. cerevisiae expressing PfHsp90, BacTiter-Glo ATP, 48 h; yeast lacking PDR1 and PDR3 efflux regulators;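 active means every replicate shows inhibition above about 80%, whatever the replicate mean, limit read from the data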;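 further: 0% = DMSO neutral controls and 100% = 20 µM radicicol positive controls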
* hit, by the source's call; · = no result shown. Rows were chosen to be rich in hits. Some 3.8% of all compounds tested hit in one or more screens of this group.

SMILES | TIM10 inh | tim10-1 inh | tim23-1 inh | Beta2AR agonist | PfHsp90 set2
C/C(=N\N1CCN(C)CC1)c1c(O)[nH]c(=O)[nH]c1=O | 4.1 | 10.3 | 1.9 | 12.7 | -13.3
Cc1cc(=O)oc2c(C)c(OCC(=O)N3CCC(C(=O)O)(c4ccccc4)CC3)ccc12 | 3.1 | 0.8 | 14.0 | 9.6 | 11.0
CC1CCN(C(CC(=O)c2ccccc2)C(=O)c2ccccc2)CC1 (configuration not stated) | · | · | · | 14.4 | 112.9*
CC1=CC2OC3CC4OC(=O)C=CC=CC(=O)OCCC(C)C(O)C(=O)OCC2(CC1)C4(C)C31CO1 (configuration not stated) | · | · | · | 11.3 | 105.3*
O=C1NC(=O)N(Cc2ccco2)C(=O)/C1=C/C=C/c1ccco1 | 1.1 | 8.0 | -3.3 | 84.9* | 1.3
O=C(COc1ccc(Cl)cc1)N(c1ccc(Cl)cc1)C1CN2CCC1CC2 (configuration not stated) | -7.3 | -3.8 | 5.5 | -2.3 | -0.2
Cc1ccc(/C=C2/C(=O)NC(=O)N(Cc3ccc(F)cc3)C2=O)o1 | 1.6 | 9.6 | 32.7 | · | ·
COc1cc2c(cc1/C=C/[N+](=O)[O-])OCO2 | · | · | · | 40.8 | 106.2*
Oc1ccc2c3c1O[C@H]1c4oc5ccccc5c4C[C@@]4(O)[C@@H](C2)N(CC2CC2)CC[C@]314 | 0.2 | 13.8 | 11.0 | 0.9 | 8.3
CCC1(CCC(C)C)C(=O)NC(=S)NC1=O | · | · | · | 1.2 | 11.4
COC(=O)C1=C(C(=O)OC)SC2(S1)C(C(=O)OC)=C(C(=O)OC)Sc1c2ssc1=O | · | · | · | 57.5* | 117.3*
Cc1ccc(/C=C2\C(=O)NC(=O)N(Cc3ccccc3Cl)C2=O)o1 | 2.8 | 9.0 | 14.9 | 59.2* | 11.9
O=C1NC(=O)N(c2ccc3c(c2)OCO3)C(=O)/C1=C/c1cccs1 | -2.6 | 17.3 | 16.6 | 44.5* | -4.1
O=C1NC(=O)C(=Cc2ccc(-c3ccc(F)cc3O)o2)C(=O)N1 | -10.6 | 5.5 | -11.5 | 42.4* | ·
O=C(c1ccccc1)C(CN1CCCC1)c1ccccc1 (configuration not stated) | · | · | · | 11.7 | 7.6
Cc1cc([N+](=O)[O-])c(Cl)cc1NC(=O)C(C)C | 1.7 | 2.1 | 11.6 | -2.2 | 28.3
O=C1NC(=O)N(c2ccc3c(c2)OCO3)C(=O)/C1=C/c1ccsc1 | -17.4 | -3.5 | -6.4 | 15.2 | -12.8
C=CCCC1(CC(C)C)C(=O)NC(=S)NC1=O | · | · | · | -3.1 | 15.2
CCC(C)/C=C(C)/C=C/C1=CC2=C(Cl)C(=O)C(C)(OC(C)=O)C(=O)C2=CO1 (configuration not stated) | 13.6 | 15.6 | 14.2 | -3.7 | 10.8
CCN(CC)C(=O)c1ccc(NC(=O)c2cccc(C(F)(F)F)c2)cc1 | -10.1 | 13.1 | -12.2 | 3.3 | -13.6
COc1cc2c(cc1OC)C1[C@H]3C(=CC[C@H]1OC2O)CCN3C (some centres not stated) | 11.7 | 0.6 | 13.5 | -1.3 | 6.4
Cc1cc(O)c2c(c1)OC(C)(C)C1=C2CC(C)CC1 (configuration not stated) | 2.2 | 17.5 | 29.4 | 12.9 | -17.4
O=C1NC(=O)N(CCc2ccc(F)cc2)C(=O)/C1=C\C=C\c1ccccc1 | · | · | · | 9.7 | ·
CCCC1COC(Cn2cncn2)(c2ccc(Cl)cc2Cl)O1 (configuration not stated) | -47.4 | -46.2 | -402.1 | 0.6 | 106.6*
COC[C@H]1OC(=O)c2coc3c2[C@@]1(C)C1=C(C3=O)[C@@H]2CCC(=O)[C@@]2(C)C[C@H]1OC(C)=O | · | · | · | 8.8 | 106.4*
SMILES | TIM10 inh | tim10-1 inh | tim23-1 inh | Beta2AR agonist | PfHsp90 set2
Clc1ccc(CO/N=C(\Cn2ccnc2)c2ccc(Cl)cc2Cl)c(Cl)c1 | -72.3 | 32.6 | -41.1 | · | ·
Oc1c(Cl)cc(Cl)cc1CN1CCN(Cc2ccccc2)CC1 | 21.3 | 21.8 | 19.3 | -3.2 | 1.0
CC(=O)NC1=C(N2CC2C)C(=O)C(NC(C)=O)=C(N2CC2C)C1=O (configuration not stated) | · | · | · | 8.8 | -4.6
Oc1ccc(O)c2c1C1(Cl)C(Cl)=C(Cl)C2(Cl)C1(Cl)Cl | · | · | · | 10.3 | 106.6*
COc1ccc(Cl)cc1N=Cc1c(O)n(C)c(=O)n(C)c1=O | 6.7 | 4.3 | 16.7 | 57.1* | -1.0
Oc1c(Cl)cccc1Cc1cc(Cl)cc(Cl)c1O | · | · | · | 6.5 | 109.2*
C1=CC(Cc2cncs2)c2ccccc21 (configuration not stated) | -1.5 | 7.6 | 0.7 | 6.5 | -3.6
COC(=O)C1=C(c2ccc3ccccc3c2)C[C@@H]2CC[C@H]1N2C(=O)NC1CC1 | 2.0 | -6.9 | 4.3 | 5.6 | -18.5
Clc1ccc(COC(Cn2ccnc2)c2ccc(Cl)cc2Cl)cc1 (configuration not stated) | -91.5 | -26.5 | 49.4 | 4.6 | 83.0*
O=C1NC(=O)N(Cc2ccccc2)C(=O)/C1=C\C=C\c1ccco1 | 7.3 | 33.0 | 26.5 | 66.9* | 0.7
CC(C)c1oc(=O)cc2c1[C@@H](O)[C@H]1OC(=O)[C@@]3(C)CC[C@@H](O)[C@@]2(C)C13 (some centres not stated) | -6.3 | -11.1 | 5.8 | 84.2* | -1.0
O=C(OC1CC2CCC(N2)C1C(=O)O)c1ccccc1 (configuration not stated) | 4.9 | -9.3 | 3.6 | -4.0 | ·
Cc1nc(N2CCN(Cc3ccc4c(c3)OCO4)CC2)[nH]c(=O)c1C | 9.9 | -7.3 | 6.9 | 23.1 | -1.4
C=CCN1C(=O)NC(=O)/C(=C/C=C/c2ccccc2)C1=O | · | · | · | 74.6* | 4.5
O=C1NC(=O)C(=Cc2c(Cl)cccc2Cl)C(=O)N1 | · | · | · | 14.9 | 17.1
COc1cccc(CCNCc2ccc(SC)cc2)c1 | -1.0 | -25.7 | 13.4 | -5.0 | -25.3
CCN(CCCl)c1cc(CN(C)C)cc(NC(=O)c2ccc(C(=O)Nc3cc(CN(C)C)cc(N(CC)CCCl)c3)cc2)c1 | · | · | · | 46.7* | 22.3
CC1=CC(C)CC(C)OC(=O)CC(c2ccc(O)cc2)NC(=O)C(Cc2c(Br)[nH]c3ccccc23)N(C)C(=O)C(C)NC(=O)C(C)C1 (configuration not stated) | · | · | · | 49.8* | 104.8*
CC(C)c1oc(=O)cc2c1[C@@H](O)[C@H]1OC(=O)[C@@]3(C)C[C@@H](O)[C@@H](O)[C@@]2(C)C13 (some centres not stated) | 1.2 | 2.8 | -1.9 | 75.0* | -4.7
CC[C@H](C)/C=C(C)/C=C/C1=CC2=C(Cl)C(=O)[C@@](C)(OC(C)=O)C(=O)C2=CO1 | 10.3 | 26.8 | 37.5 | 0.1 | 105.8*
CNc1cc(Cl)c2nonc2c1[N+](=O)[O-] | · | · | · | 106.0* | 7.9
Clc1ccc(CSC(Cn2ccnc2)c2ccc(Cl)cc2Cl)cc1 (configuration not stated) | -166.6 | -37.4 | 5.5 | 6.4 | 90.3*
COc1cc2cc(C(=O)N3CC(COS(C)(=O)=O)c4ccc(O)cc43)[nH]c2c(OC)c1OC (configuration not stated) | · | · | · | 21.6 | 104.4*
CCCCC1(CC)COP(=O)(OCC(Cl)(Cl)Cl)OC1 (configuration not stated) | · | · | · | 11.3 | ·
